Where “and” joins values, the source holds several entries; their conditions need not be identical. Equal values may be shown once. Inconclusive results are not listed. A call without a number means that no potency is given here. Calls of active or inactive are those of the source. Unless noted, the call rests on the fitted dose curve; in most records, active means well fitted curve in the direction sought with a large enough effect in the repeat runs; inconclusive means weak or mixed curves; inactive means no such curve, though single readings can be large; an effect the other way counts as inactive or inconclusive.
What was measured:
[1] = qHTS assay for small molecule agonists of the p53 signaling pathway (AID 651631; calls by dose curve; further: nearly all actives have a fitted effect of over 15% in size; further: potency means the concentration at half of the fitted maximal effect)
In short: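 Beta-lactamase reporter activity under p53 response elements was quantified in HCT-116 cells by FRET fluorescence, following 16 h incubation with test compounds at 37 °C and 2 h substrate development at room temperature.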

[2] = qHTS assay for small molecules that induce genotoxicity in human embryonic kidney cells expressing luciferase-tagged ATAD5 (AID 651632); further: nearly all actives have a fitted effect of over 15% in size
In short: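 Test compounds were delivered by pin tool onto HEK293T reporter cells (2,000/well) expressing ATAD5 fused to luciferase. After 16 hr at 37C, 5% CO2, Amplite was added for 30 min at room temperature and luminescence was measured.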

[3] = qHTS assay for small molecule agonists of the p53 signaling pathway - cell viability (AID 651633; calls by dose curve; further: nearly all actives have a fitted effect of over 30% in size; further: potency means the concentration at half of the fitted maximal effect)
In short: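 Viability counter-read: CellTiter-Glo luminescence (30 min, room temperature) in the same p53RE-bla plates. These plates had been exposed to compounds for 16 h at 37 C.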

[4] = qHTS assay for small molecule disruptors of the mitochondrial membrane potential - cell viability (AID 720634; calls by dose curve;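 further: human HepG2 liver cancer cells; series mostly up to about 83 µM; nearly all actives have a fitted effect of over 20% in size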)
In short: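 Same-well counter-screen: following the MMP dye addition, CellTiter-Glo was added to 1 hr compound-treated HepG2 cells and luminescence read after 30 min at room temperature.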

[5] = qHTS assay for small molecule disruptors of the mitochondrial membrane potential (AID 720635); further: potency means the concentration at half of the fitted maximal effect
In short: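 Mitochondrial membrane potential tracked with Mito-MPS dye, red aggregates (ex 540/em 590 nm) against green monomers (ex 490/em 535 nm). Compound treatment 1 hr at 37C, dye 30 min in HepG2.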

[6] = qHTS assay to test for compound auto fluorescence at 590 nm (red) in HepG2 cells (AID 720674)
In short: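 Red autofluorescence (Ex/Em 540/590 nm, Rose Bengal sodium equivalents) was measured in HepG2 cells, 2,000 per well in MEM plus 10% FBS, plated overnight at 37 C. Readings were taken 1 hr after adding 23 nL compound or DMSO, at 37 C and 5% CO2.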

[7] = qHTS assay to test for compound auto fluorescence at 535 nm (green) in HepG2 cells (AID 720675)
[8] = qHTS assay to test for compound auto fluorescence at 460 nm (blue) in HEK293 cells (AID 720678)
In short: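 Blue-channel (Ex/Em 405/460 nm) intensity measured in HEK293 cultures after overnight compound exposure at 37C; signal expressed relative to triamterene. Cells plated 2,000 per well in 10% dialyzed FBS medium and allowed 4-5 hr to attach.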

[9] = qHTS assay to test for compound auto fluorescence at 590 nm (red) in HEK293 cells (AID 720679)
In short: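 Red-channel autofluorescence (Ex/Em 540/590 nm; Rose Bengal sodium reference) was measured after overnight 37C, 5% CO2 exposure of attached HEK293 cells, 2,000 per well in medium with 10% dialyzed FBS.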

[10] = qHTS assay to test for compound auto fluorescence at 535 nm (green) in HEK293 cells (AID 720680)
[11] = qHTS assay to test for compound auto fluorescence at 460 nm (blue) in HEK293 cell free culture (AID 720681); further: potency means the concentration at half of the fitted maximal effect
In short: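 Blue fluorescence (Ex 405/Em 460 nm, triamterene-equivalent) was read immediately after pin transfer of compound or DMSO into medium (DMEM, 10% FBS) without cells.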

[12] = qHTS assay to test for compound auto fluorescence at 535 nm (green) in HEK293 cell free culture (AID 720682)
In short: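 Each library compound, or DMSO control, is added by pintool to medium alone, comprising DMEM and 10% FBS. Emission at 535 nm following 485 nm excitation is quantified against fluorescein.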

[13] = qHTS assay to test for compound auto fluorescence at 590 nm (red) in HEK293 cell free culture (AID 720683)
In short: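 Red-channel autofluorescence of compounds in culture medium (DMEM, 10% FBS), no cells, measured at 540/590 nm. Rose Bengal sodium is the reference fluorophore for equivalence.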

[14] = qHTS assay to test for compound auto fluorescence at 590 nm (red) in HepG2 cell free culture (AID 720684)
In short: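 No cells present: MEM + 10% FBS only. Compound pinned in, red label read (540/590 nm). Activity = fluorescence equivalent to Rose Bengal sodium.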

[15] = qHTS assay to test for compound auto fluorescence at 460 nm (blue) in HepG2 cell free culture (AID 720685); further: potency means the concentration at half of the fitted maximal effect
In short: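 Cell-free plates of MEM plus 10% FBS received 23 nL compound or DMSO vehicle; blue-channel (405/460 nm) intensity scored against triamterene as reference fluorophore.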

[16] = qHTS assay to test for compound auto fluorescence at 535 nm (green) in HepG2 cell free culture (AID 720686)
[17] = qHTS assay to test for compound auto fluorescence at 460 nm (blue) in HepG2 cells (AID 720687); further: potency means the concentration at half of the fitted maximal effect
In short: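 Blue-channel autofluorescence (Ex/Em 405/460 nm, triamterene-equivalent) was measured after 1 hr compound exposure at 37 C, 5% CO2. Cells were HepG2, plated overnight at 37 C in MEM plus 10% FBS.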

[18] = target: Glucocorticoid receptor (Homo sapiens) (UniProt P04150); assay: qHTS assay to identify small molecule antagonists of the glucocorticoid receptor (GR) signaling pathway (AID 720692; active means well fitted inhibition curve with a large enough effect in the signal ratio in the repeat runs, not every such curve was filed as active; the % refers to the signal ratio; further: potency means the concentration at half of the fitted maximal effect)
In short: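 GRE-bla HeLa line, dex-stimulated (5 nM final). Compound exposure 18 h, 37 C. Beta-lactamase FRET read after 2 h RT substrate.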

[19] = qHTS assay for small molecules that induce genotoxicity in human embryonic kidney cells expressing luciferase-tagged ATAD5 - cell viability (AID 651634; calls by dose curve; further: nearly all actives have a fitted effect of over 25% in size)
In short: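 Quantitative high-throughput format. HEK293T cells expressing ATAD5 fused to luciferase were plated at 2,000 cells/well and treated 15.5 hr with compound versus DMSO. Viability was determined by fluorescent live-cell protease substrate, 30 min at 37C.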

[20] = target: Glucocorticoid receptor (Homo sapiens) (UniProt P04150); assay: qHTS assay to identify small molecule agonists of the glucocorticoid receptor (GR) signaling pathway (AID 720691; active means well fitted activation curve with a large enough effect in the signal ratio in the repeat runs, not every such curve was filed as active; the % refers to the signal ratio; further: potency means the concentration at half of the fitted maximal effect)
In short: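 A HeLa cervical cancer line expressing GR and a glucocorticoid response element-driven beta-lactamase gene is treated with compounds for 18 h; LiveBLAzer B/G FRET substrate is then applied and fluorescence read.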
Tags describe the fitted curve by direction and shape or compound fluorescence and quenching.

Sequence of Glucocorticoid receptor (Homo sapiens) (P04150 whole entry, looked up): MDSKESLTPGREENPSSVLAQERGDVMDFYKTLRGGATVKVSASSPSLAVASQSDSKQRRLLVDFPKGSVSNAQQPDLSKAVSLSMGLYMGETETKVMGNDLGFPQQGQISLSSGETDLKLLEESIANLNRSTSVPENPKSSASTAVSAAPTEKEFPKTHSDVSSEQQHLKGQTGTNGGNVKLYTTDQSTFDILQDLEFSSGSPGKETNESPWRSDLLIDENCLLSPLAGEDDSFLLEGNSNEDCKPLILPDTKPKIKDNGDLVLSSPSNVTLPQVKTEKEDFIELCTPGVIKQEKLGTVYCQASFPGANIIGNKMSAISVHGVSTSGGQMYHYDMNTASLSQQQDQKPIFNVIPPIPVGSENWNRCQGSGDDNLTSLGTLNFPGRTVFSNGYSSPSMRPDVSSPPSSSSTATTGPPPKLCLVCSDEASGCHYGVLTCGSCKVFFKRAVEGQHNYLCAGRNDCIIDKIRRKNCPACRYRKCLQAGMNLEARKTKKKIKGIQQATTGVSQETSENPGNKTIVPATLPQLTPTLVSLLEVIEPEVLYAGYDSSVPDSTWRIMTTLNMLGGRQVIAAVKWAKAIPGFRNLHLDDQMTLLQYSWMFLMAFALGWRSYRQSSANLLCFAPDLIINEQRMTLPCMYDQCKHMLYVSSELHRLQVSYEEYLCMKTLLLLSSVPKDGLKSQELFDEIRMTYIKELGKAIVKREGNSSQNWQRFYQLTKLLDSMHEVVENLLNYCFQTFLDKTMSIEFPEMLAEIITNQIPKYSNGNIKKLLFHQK

C[C@]12CC[C@@H]3c4ccc(O)cc4CC[C@H]3[C@@H]1CC[C@@H]2O
Potency [1]: 13.3 µM (active) and 19.3 µM (active) and 9.69 µM (active)
Potency [2]: inactive
Potency [3]: inactive
Potency [4]: inactive
Potency [5]: 26.6 µM (active) and 30.6 µM (active) and 17.2 µM (active)
Potency [6]: inactive
Potency [7]: inactive
outcome [8]: inactive
Potency [9]: inactive
Potency [10]: inactive
Potency [11]: inactive
Potency [12]: inactive
Potency [13]: inactive
Potency [14]: inactive
Potency [15]: inactive
Potency [16]: inactive
Potency [17]: inactive
Potency [18]: 4.25 µM (active) and 2.18 µM (active)

c1ccc2c(c1)[nH]c1ccccc12
Potency [1]: inactive
Potency [2]: inactive
Potency [3]: inactive
Potency [19]: inactive
Potency [5]: 19 µM (active) and 21.7 µM (active)
Potency [6]: inactive
Potency [7]: inactive
outcome [8]: inactive
Potency [9]: inactive
Potency [10]: inactive
Potency [11]: inactive
Potency [12]: inactive
Potency [13]: inactive
Potency [14]: inactive
Potency [15]: inactive
Potency [17]: inactive
Potency [20]: inactive
Potency [18]: inactive

COc1cc([C@H]2Oc3cc([C@H]4Oc5cc(O)cc(O)c5C(=O)[C@@H]4O)ccc3O[C@@H]2CO)ccc1O
Potency [1]: inactive
Potency [2]: inactive
Potency [3]: inactive
Potency [19]: inactive
Potency [5]: 29.8 µM (active) and 21.6 µM (active)
Potency [6]: inactive
Potency [7]: inactive
outcome [8]: inactive
Potency [9]: inactive
Potency [10]: inactive
Potency [11]: inactive
Potency [12]: inactive
Potency [14]: inactive
Potency [15]: inactive
Potency [16]: inactive
Potency [17]: inactive
Potency [20]: inactive
Potency [18]: inactive

O=C(O)c1ccc(O)cc1
Potency [1]: inactive
Potency [2]: inactive
Potency [3]: inactive
Potency [4]: inactive
Potency [5]: inactive
Potency [6]: inactive
Potency [7]: inactive
outcome [8]: inactive
Potency [9]: inactive
Potency [10]: inactive
Potency [11]: inactive
Potency [12]: inactive
Potency [13]: inactive
Potency [14]: inactive
Potency [15]: inactive
Potency [16]: inactive
Potency [17]: inactive
Potency [20]: inactive
Potency [18]: inactive

IC(I)I
Potency [1]: inactive
Potency [2]: inactive
Potency [3]: inactive
Potency [6]: inactive
Potency [7]: inactive
outcome [8]: inactive
Potency [9]: inactive
Potency [10]: inactive
Potency [11]: inactive
Potency [12]: inactive
Potency [13]: inactive
Potency [14]: inactive
Potency [15]: inactive
Potency [16]: inactive
Potency [17]: inactive
Potency [20]: inactive
Potency [18]: inactive

C=CC(C)(O)CCC=C(C)C (stereo unspecified)
Potency [2]: inactive
Potency [3]: inactive
Potency [4]: inactive
Potency [5]: inactive
Potency [6]: inactive
Potency [7]: inactive
outcome [8]: inactive
Potency [9]: inactive
Potency [10]: inactive
Potency [11]: inactive
Potency [12]: inactive
Potency [13]: inactive
Potency [14]: inactive
Potency [15]: inactive
Potency [16]: inactive
Potency [17]: inactive
Potency [20]: inactive
Potency [18]: inactive

CC(=O)Oc1c(C)c(C)c2c(c1C)CC[C@@](C)(CCC[C@H](C)CCC[C@H](C)CCCC(C)C)O2
Potency [1]: inactive
Potency [3]: inactive
Potency [4]: inactive
Potency [5]: inactive
Potency [6]: inactive
Potency [7]: inactive
outcome [8]: inactive
Potency [9]: inactive
Potency [10]: inactive
Potency [11]: inactive
Potency [12]: inactive
Potency [14]: inactive
Potency [15]: inactive
Potency [17]: inactive

O=C(O)COCCN1CCN(C(c2ccccc2)c2ccc(Cl)cc2)CC1 (stereo unspecified)
Potency [2]: inactive
Potency [3]: inactive
Potency [4]: inactive
Potency [6]: inactive
Potency [7]: inactive
outcome [8]: inactive
Potency [9]: inactive
Potency [10]: inactive
Potency [11]: inactive
Potency [12]: inactive
Potency [14]: inactive
Potency [15]: inactive
Potency [16]: inactive
Potency [17]: inactive

CN(Cc1cnc2nc(N)nc(N)c2n1)c1ccc(C(=O)N[C@@H](CCC(=O)O)C(=O)O)cc1
Potency [2]: inactive
Potency [3]: 168 nM (active) and 48.6 nM (active)
Potency [19]: inactive
Potency [4]: inactive
Potency [6]: inactive
Potency [7]: inactive
Potency [9]: inactive
Potency [10]: inactive
Potency [11]: 39.8 µM (active)
Potency [12]: inactive
Potency [13]: inactive
Potency [14]: inactive
Potency [15]: 35.5 µM [fluorescent] (active)
Potency [17]: 35.5 µM [fluorescent] (active)

CCOC(=O)C(C)Oc1ccc(Oc2cnc3cc(Cl)ccc3n2)cc1 (stereo unspecified)
Potency [2]: inactive
Potency [4]: inactive
Potency [6]: inactive
Potency [7]: inactive
outcome [8]: inactive
Potency [9]: inactive
Potency [10]: inactive
Potency [11]: inactive
Potency [12]: inactive
Potency [14]: inactive
Potency [15]: inactive
Potency [17]: inactive
Potency [20]: inactive

CC(=O)O[C@]1(C(C)=O)CC[C@H]2[C@@H]3C=C(C)C4=CC(=O)CC[C@]4(C)[C@H]3CC[C@@]21C
Potency [2]: inactive
Potency [3]: inactive
Potency [19]: inactive
Potency [4]: inactive
Potency [6]: inactive
Potency [7]: inactive
outcome [8]: inactive
Potency [9]: inactive
Potency [10]: inactive
Potency [11]: inactive
Potency [12]: inactive
Potency [14]: inactive
Potency [15]: inactive
Potency [16]: inactive
Potency [17]: inactive
Potency [20]: 51.2 nM (active) and 61.6 nM (active)
Potency [18]: 91 nM (active) and 77.6 nM (active)

CC(C)[C@@H]1CC[C@@H](C)CC1=O
Potency [1]: inactive
Potency [3]: inactive
Potency [4]: inactive
Potency [6]: inactive
Potency [7]: inactive
outcome [8]: inactive
Potency [9]: inactive
Potency [10]: inactive
Potency [11]: inactive
Potency [12]: inactive
Potency [13]: inactive
Potency [14]: inactive
Potency [15]: inactive
Potency [17]: inactive

CC1(C)C(C=C(Cl)Cl)C1C(=O)OCc1cccc(Oc2ccccc2)c1 (stereo unspecified)
Potency [2]: inactive
Potency [3]: inactive
Potency [4]: inactive
Potency [5]: 30.6 µM (active)
Potency [6]: inactive
Potency [7]: inactive
outcome [8]: inactive
Potency [9]: inactive
Potency [10]: inactive
Potency [11]: inactive
Potency [12]: inactive
Potency [14]: inactive
Potency [15]: inactive
Potency [16]: inactive
Potency [17]: inactive
Potency [20]: inactive
Potency [18]: inactive
